# This is part of a sample that, as a whole, favours compounds with a hit. Of some 79,000 tested, about 15% had one in any assay. Unmarked numbers belong to inactive results. The source made the active and inactive calls. Cut-off read from the data, not from the text of the source: active = growth inhibition above about 70%; inactive = the rest.
# Assay: NCI Yeast Anticancer Drug Screen. Data for the rad50 strain (AID 155);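 note: 0% = growth of vehicle-only cultures of the same strain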
# Conditions: S. cerevisiae rad50 strain growth inhibition, stronger effect = higher value
# Protocol: Growth inhibition of yeast strains with defined genetic alterations is measured as a screen for potential anti-cancer activity. Selected strains with alterations in DNA damage repair or cell cycle control were exposed to compounds and growth inhibition was measured relative to vehicle treated controls. The strain used in this assay is rad50
# [1] = at 5.0 µM (retest, dose inferred, filed as 0.5)
# [2] = at 50.0 µM (retest, dose inferred, filed as 5.0)
SMILES,growth inhibition [1],growth inhibition [2],growth inhibition (at 50.0 µM)
O=[N+]([O-])c1ccccc1NCCO,1%,-2%,-10.2%
O=C1c2ccc(S(=O)(=O)O)cc2C(=O)c2ccc(S(=O)(=O)O)cc21,3%,23%,49.3%
CC(C)Cn1cnc2c(SCc3ccc(Cl)cc3Cl)nc(N)nc21,0%,46%,36.7%
C[N+](C)(C)CCCCCCCCCCC(=O)N/N=C/c1ccc([N+](=O)[O-])o1,6%,8%,9.85%
CC1(C)CC(=N/O)/C(=N/O)C(=N\NC(N)=S)/C1,7%,54%,69.9%
c1ccc(OCCCOc2ccccc2)cc1,4%,2%,-4.15%
CN(C)S(=O)(=O)c1cc(Cl)ccc1NN,-114%,-20%,59.6%
CCOc1ccc(/C=C\c2ccnc3ccccc23)cc1OCC,-5%,97% (active),98.3% (active)
Cc1cc(C)c([O-])c(-[n+]2c(-c3ccccc3)cc(-c3ccccc3)cc2-c2ccccc2)c1,14%,14%,90.8% (active)
O=[N+]([O-])c1cc(C(F)(F)F)ccc1SSc1ccc(C(F)(F)F)cc1[N+](=O)[O-],45%,86% (active),60.9%
Cc1ccc(-c2ccccc2)n1-c1cc(Cl)ccc1O,12%,99% (active),99% (active)
NCCNC[Si](c1ccccc1)(c1ccccc1)c1ccccc1,-13%,92% (active),7.6%
CCCCC(=O)c1nc(N(CC2CCCCC2)C(=O)NC)sc1N,-3%,11%,1.8%
Cc1ccc(-c2c(C#N)c(-c3ccc(Cl)cc3)c(C#N)c(=O)n2NS(=O)(=O)c2ccccc2)cc1,38%,50%,63.2%

# — PubChem BioAssay (NCI)
